# Data published in PubChem BioAssay (Tox21).
# Unmarked numbers belong to inactive results. Inconclusive results are not listed. Entries that show only a call come without a potency. Activity calls are given as the source filed them. Calls follow the shape of the dose curve; as a rule, active = well fitted curve in the direction sought with a large enough effect in the repeat runs; inconclusive = weak or mixed curves; inactive = no such curve, though single readings can be large; an effect the other way counts as inactive or inconclusive.
# Tests used:
# [1] = qHTS RealTime-Glo MT Cell Viability Assay in HepG2 cells - 8 hour (AID 1224873); also: nearly all actives have a fitted effect of over 55% in size
# Method in brief: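 HepG2 cells (600/well) mixed with RealTime-Glo MT reagent, settled 5 h at 37 C/5% CO2 before compound addition. Nonlytic NanoLuc luminescence from viable-cell prosubstrate reduction read repeatedly during 40 h treatment at 37 C.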
# [2] = qHTS RealTime-Glo MT Cell Viability Assay in HEK293 cells - 40 hour (AID 1224874); conditions: RealTime-Glo luminescence; max response: stronger effect = lower value; also: nearly all actives have a fitted effect of over 50% in size; also: potency is read from the fitted curve at half-maximal effect
# Method in brief: (§1)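 HEK293 cells mixed with RealTime-Glo reagents (NanoLuc plus cell-permeant prosubstrate) at 600 cells/well, preincubated 5 h at 37 C/5% CO2, then given 23 nL compound in DMSO. Nonlytic luminescence from viable cells was read at 0, 8, 16, 24, 32 and 40 h.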
# [3] = A CellTox Green Cytotoxicity Assay to monitor cytotoxicity in HEK293 cells - 24 hour (AID 1224875); also: nearly all actives have a fitted effect of over 45% in size; also: potency is read from the fitted curve at half-maximal effect
# Method in brief: (§2)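 HEK293 cells premixed with CellTox Green dye were seeded at 600 cells/well and left 5 h at 37 C/5% CO2 before pin transfer of 23 nL compound in DMSO. Fluorescence from dye bound to dead-cell DNA was read during 40 h treatment.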
# [4] = A CellTox Green Cytotoxicity Assay to monitor cytotoxicity in HepG2 cells - 16 hour (AID 1224876); also: nearly all actives have a fitted effect of over 45% in size; also: potency is read from the fitted curve at half-maximal effect
# Method in brief: (§3)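 HepG2 cells were seeded together with the CellTox Green dye at 600 cells/well, left 5 h at 37 C/5% CO2, then given compounds in DMSO. Fluorescence from dye bound to dead-cell DNA was read repeatedly over 40 h of treatment at 37 C.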
# [5] = qHTS RealTime-Glo MT Cell Viability Assay in HEK293 cells - 0 hour (AID 1224880); also: top concentration of the series differs between compounds; nearly all actives have a fitted effect of over 45% in size
# Method in brief: as §1
# [6] = A CellTox Green Cytotoxicity Assay to monitor cytotoxicity in HEK293 cells - 32 hour (AID 1224881); also: nearly all actives have a fitted effect of over 40% in size; also: potency is read from the fitted curve at half-maximal effect
# Method in brief: as §2
# [7] = A CellTox Green Cytotoxicity Assay to monitor cytotoxicity in HepG2 cells - 0 hour (AID 1224882); also: nearly all actives have a fitted effect of over 35% in size; also: potency is read from the fitted curve at half-maximal effect
# Method in brief: as §3
# [8] = A CellTox Green Cytotoxicity Assay to monitor cytotoxicity in HepG2 cells - 32 hour (AID 1224883); also: nearly all actives have a fitted effect of over 50% in size; also: potency is read from the fitted curve at half-maximal effect
# Method in brief: as §3
# [9] = A CellTox Green Cytotoxicity Assay to monitor cytotoxicity in HEK293 cells - 8 hour (AID 1224884); also: nearly all actives have a fitted effect of over 35% in size; also: potency is read from the fitted curve at half-maximal effect
# Method in brief: as §2
# [10] = qHTS RealTime-Glo MT Cell Viability Assay in HepG2 cells - 16 hour (AID 1224885); also: nearly all actives have a fitted effect of over 50% in size
# Method in brief: (§4)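 HepG2 suspension premixed with RealTime-Glo reagents is plated at 600 cells per well and left 5 h at 37 C/5% CO2. Compounds in DMSO then go in, and bioluminescence reflecting viable cell number is recorded over 40 h.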
# [11] = qHTS RealTime-Glo MT Cell Viability Assay in HEK293 cells - 24 hour (AID 1224886); also: potency is read from the fitted curve at half-maximal effect; nearly all actives have a fitted effect of over 50% in size
# Method in brief: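 Reads taken at 0, 8, 16, 24, 32 and 40 h from the same wells. HEK293 cells (600/well) carried RealTime-Glo reagents from seeding, with compound added after a 5 h settle at 37 C.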
# [12] = qHTS RealTime-Glo MT Cell Viability Assay in HEK293 cells - 8 hour (AID 1224887); also: nearly all actives have a fitted effect of over 50% in size; also: potency is read from the fitted curve at half-maximal effect
# Method in brief: as §1
# [13] = A CellTox Green Cytotoxicity Assay to monitor cytotoxicity in HEK293 cells - 16 hour (AID 1224888); also: nearly all actives have a fitted effect of over 35% in size; also: potency is read from the fitted curve at half-maximal effect
# Method in brief: as §2
# [14] = qHTS RealTime-Glo MT Cell Viability Assay in HepG2 cells - 0 hour (AID 1224889); also: nearly all actives have a fitted effect of over 50% in size
# Method in brief: as §4
# [15] = A CellTox Green Cytotoxicity Assay to monitor cytotoxicity in HepG2 cells - 8 hour (AID 1224890); also: nearly all actives have a fitted effect of over 45% in size; also: potency is read from the fitted curve at half-maximal effect
# Method in brief: as §3
# [16] = qHTS assay to identify small molecule antagonists of the estrogen receptor alpha (ER-alpha) signaling pathway using the BG1 cell line in the presence of 0.1 nM 17-beta-estradiol - cell viability counter screen (AID 1259241); also: nearly all actives have a fitted effect of over 40% in size; also: potency is read from the fitted curve at half-maximal effect
# Method in brief: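 Live-cell protease activity (CellTiter-Fluor fluorescence, 30 min) was read in the same wells after VM7Luc4E2 cells had been exposed to compounds with 0.1 nM 17beta-estradiol for 22 hr at 37C.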
# [17] = qHTS RealTime-Glo MT Cell Viability Assay in HepG2 cells - 32 hour (AID 1224877); also: nearly all actives have a fitted effect of over 55% in size
# Method in brief: as §4
# [18] = A CellTox Green Cytotoxicity Assay to monitor cytotoxicity in HepG2 cells - 24 hour (AID 1224878); also: nearly all actives have a fitted effect of over 45% in size; also: potency is read from the fitted curve at half-maximal effect
# Method in brief: as §3
# [19] = A CellTox Green Cytotoxicity Assay to monitor cytotoxicity in HepG2 cells - 40 hour (AID 1224879); also: nearly all actives have a fitted effect of over 40% in size; also: potency is read from the fitted curve at half-maximal effect
# Method in brief: as §3
Structure (SMILES),Potency [1],Potency [2],Potency [3],Potency [4],Potency [5],Potency [6],Potency [7],Potency [8],Potency [9],Potency [10],Potency [11],Potency [12],Potency [13],Potency [14],Potency [15],Potency [16],max response [2] [%],Potency [17],Potency [18],Potency [19]
C[C@@H]1O[C@@H](O[C@@H]2C=C3CC[C@@H]4[C@H](CC[C@]5(C)[C@@H](c6ccc(=O)oc6)CC[C@]45O)[C@@]3(C)CC2)[C@H](O)[C@H](O)[C@H]1O,inactive,0.019 µM (active),inactive,inactive,inactive,inactive,inactive,inactive,inactive,inactive,0.0301 µM (active),inactive,inactive,inactive,inactive,inactive,–,–,–,–
O=C(CBr)c1ccc(O)cc1,inactive,–,inactive,inactive,inactive,inactive,inactive,–,inactive,inactive,–,–,inactive,–,–,inactive,22.3,inactive,inactive,–
CC1(C)CC/C(=C/c2ccc(Cl)cc2)C1(O)Cn1cncn1 (stereo unspecified),inactive,–,inactive,inactive,inactive,–,inactive,–,inactive,inactive,24.4 µM (active),–,–,inactive,inactive,–,–,–,–,–
CCOc1cc(C(C)(C)C)ccc1C1COC(c2c(F)cccc2F)=N1 (stereo unspecified),inactive,–,inactive,inactive,–,inactive,–,inactive,–,inactive,–,inactive,inactive,inactive,–,inactive,–,–,inactive,–
C=CC(=O)OCCCCOC(=O)C=C,–,34.7 µM (active),–,inactive,inactive,43.6 µM (active),inactive,43.6 µM (active),inactive,–,34.7 µM (active),inactive,inactive,inactive,inactive,inactive,–,–,inactive,49 µM (active)
Cc1c(Cl)c(=O)oc2cc(OP(=O)(OCCCl)OCCCl)ccc12,–,–,inactive,inactive,inactive,inactive,inactive,inactive,inactive,inactive,–,–,inactive,inactive,–,inactive,–,–,–,inactive
CC(Cc1ccc(C(C)(C)C)cc1)CN1C[C@@H](C)O[C@@H](C)C1 (stereo partly specified),inactive,–,49 µM (active),–,inactive,49 µM (active),inactive,49 µM (active),–,inactive,–,–,–,inactive,–,inactive,–,inactive,–,–
COC(=O)N(C(=O)N1COC2(C(=O)OC)Cc3cc(Cl)ccc3C2=N1)c1ccc(OC(F)(F)F)cc1 (stereo unspecified),inactive,–,inactive,inactive,–,inactive,inactive,inactive,inactive,inactive,–,–,inactive,inactive,inactive,inactive,–,–,–,inactive
ClCc1ccccc1CCl,inactive,–,inactive,inactive,inactive,–,inactive,–,inactive,inactive,–,inactive,–,inactive,inactive,inactive,–,inactive,–,–
OC(c1ccc(Cl)cc1)(c1ccc(Cl)cc1)C(Cl)(Cl)Cl,inactive,–,inactive,inactive,inactive,–,inactive,inactive,inactive,inactive,–,49 µM (active),–,inactive,inactive,inactive,–,inactive,inactive,inactive
COC(=O)N(C(=O)N1CO[C@@]2(C(=O)OC)Cc3cc(Cl)ccc3C2=N1)c1ccc(OC(F)(F)F)cc1,–,–,inactive,inactive,inactive,inactive,inactive,inactive,–,–,–,–,inactive,inactive,inactive,inactive,–,inactive,inactive,inactive
CCCCOP(=O)(CCCC)OCCCC,inactive,–,inactive,inactive,–,inactive,inactive,inactive,inactive,inactive,–,–,inactive,inactive,inactive,inactive,–,–,inactive,inactive
N#CC(Cl)Cl,inactive,–,inactive,inactive,inactive,inactive,1.51 µM (active),inactive,inactive,inactive,–,inactive,inactive,inactive,1.51 µM (active),inactive,–,inactive,inactive,–
CN(C)c1ccc(N=Nc2ccccc2)cc1,–,–,–,inactive,inactive,–,inactive,inactive,–,inactive,–,–,–,inactive,inactive,54.5 µM (active),–,inactive,–,inactive
CC(C)Oc1cccc(NC(=O)c2ccccc2C(F)(F)F)c1,–,–,19.5 µM (active),43.6 µM (active),inactive,1.23 µM (active),–,43.6 µM (active),43.6 µM (active),inactive,–,–,49 µM (active),–,49 µM (active),inactive,–,inactive,43.6 µM (active),43.6 µM (active)
N#C/C=C/C#N,inactive,–,inactive,inactive,–,inactive,inactive,inactive,inactive,inactive,–,–,inactive,–,inactive,inactive,–,inactive,–,inactive
